Laboratory results taken from ChEMBL document CHEMBL4513216, “Probing the Open Global Health Chemical Diversity Library for Multistage-Active Starting Points for Next-Generation Antimalarials” (ACS Infect Dis, 2020).
Among all 68,000 compounds or so, about 2,700 (4%) showed an effect of 50% or more. The list comes from a sample in which strong results are over-represented; it also holds similar structures and randomly drawn compounds.

test system: Plasmodium berghei; assay: Screen against P. berghei liver stage (PbLuc), transformed with Luciferase, at 2uM; format: functional, HepG2; settings: tested at 2 uM

SMILES	INHIBITION [%]
O=C(Nc1c(N2CCCC2)cccc1N1CCCC1)c1ccccn1	32.26
O=C1CC(c2ccccc2)C2(CCN(Cc3nccs3)CC2)N1 (configuration not stated)	-4.2
Cn1cc(C(=O)CC2CCCN2C(=O)c2cccc3ncccc23)cn1 (configuration not stated)	51.19
CN(Cc1n[nH]c2c1CCCC2)c1nc(C2CC2)nc2c1CCNCC2	14.55
Cn1ccc(C(=O)NC2CCC23CCN(C(=O)c2ccncc2)CC3)c1 (configuration not stated)	-33.11
CN1C(=O)C2(CCN(CC3CC3)CC2)c2ccccc21	1.42
CNc1ccc(C)cc1C(=O)N1CCCC2(CCNC2)C1 (configuration not stated)	8.3
CCn1nccc1CN(C)C(=O)Cn1nc(C)cc1C	-47.19
c1cnc(N2CCC(OCCN3CCCCC3)C2)nc1 (configuration not stated)	56.47
CN(C)CCOCc1cncc2c1CCN(C(=O)c1cscn1)C2	-30.85
CC(C)c1nc2c(n1C)CCN(CC(=O)Nc1ccnn1C(C)C)C2	-42.83
O=C(Cc1ccccc1F)N1C[C@@H]2COC[C@]2(COc2cccnc2)C1	-2.44
CC1=Nc2c(c(=O)[nH]n2C(C)C)C(c2cccs2)S1 (configuration not stated)	63.91
Cc1nnsc1CN(C)C(=O)CCn1cnc2ccccc21	-40.44
O=C(CC1CC1)N[C@@H]1CN(Cc2ccccn2)C[C@@H]2CCCO[C@@H]21	-5.84
Cc1nc(-c2ccsc2)ccc1C(=O)NC(C)CN1CCOCC1 (configuration not stated)	50.75
CC(C)c1ccc(CCC(=O)N2CCOCC2c2ncon2)cc1 (configuration not stated)	15.47
O=C(NCc1cn2cccnc2n1)C1CC(=O)N(Cc2ccccn2)C1 (configuration not stated)	56.79
CC(C)c1cc(NC2CCN(C(=O)N3CCCC3)CC2)ncn1	52.98
COCCn1cnc(-c2nc(C(=O)N3CCOCC3)c3ccccn23)c1	11.37
Cc1nc(C)n(CC2CCCCN2CC(=O)NC2CCOCC2)n1 (configuration not stated)	60.31
Cc1[nH]nc(CCC(=O)N2CCOC(CCc3ccccc3)C2)c1C (configuration not stated)	-18.99
O=C(C1CCCCC1)N1C[C@@H]2CCN(c3cnccn3)C[C@@H]2C1	50.17
Cc1noc(CCCC(=O)NC(C)c2ccc(Cl)s2)n1 (configuration not stated)	15.4
Cc1cc(C)n(CCC2CC(=O)Nc3cc(O)c(C)cc32)n1 (configuration not stated)	-32.52
COc1cc(COCC2CCN(Cc3ccccn3)CC2)cc(OC)c1	5.98

SMILES	INHIBITION [%]
CNc1cc(C2CN(Cc3coc(C)n3)CCO2)nc(C)n1 (configuration not stated)	-13.51
O=C(OC1CCC1)c1ncccc1OCC(F)(F)F	21.72
CNC(=O)CN1CCOCC12CCN(C(=O)c1ccccc1)CC2	-41.11
O=C(CC(F)(F)F)Nc1cc(F)ccc1OCC1CCCO1 (configuration not stated)	56.03
COc1cc(NC(=O)c2ccc(CN3CC[C@H](O)C3)cc2)cc(OC)c1	20.71
C[C@H]1CN(C(=O)c2cccc(F)c2Cl)CCN1S(C)(=O)=O	-33.29
Cc1nccn1CCN(C)c1nc(-c2ccc(Cl)cc2)nc2c1CNC2	19.59
CCS(=O)(=O)N1CCC(Nc2ccc(C#N)cc2F)CC1	1.36
CCOC(=O)C1CCN(Cc2csc(-c3ccc(C)o3)n2)CC1	-0.76
CN(Cc1cc(F)ccc1F)CC(C)(CO)CO	50.59
FC(F)(F)Oc1ccc(-c2c[nH]c([C@@H]3COCCN3)n2)cc1	12.28
C=c1ccoc1=C1NN=C(CNCCn2cccn2)O1	58.49
O=C1CCC2(CCC(NC3CCOC3)CC2)N1Cc1ccccc1 (configuration not stated)	35.34
CCc1c(C(=O)N2CCC3(CCCN(CCO)C3=O)C2)csc1C (configuration not stated)	40.64
Cc1noc(C2CCN(C(=O)CCc3ccccn3)CC2)n1	9.36
Fc1ccc(CN2CC[C@H]3O[C@@H](COCC4CCOCC4)CC[C@H]32)cc1	32.31
CO[C@H]1CCN(Cc2cnn(C)c2)[C@@H]2CN(Cc3cccnc3)C[C@H]12	39.06
N#Cc1c(Cl)nsc1N1CCN(CC2CCCCC2)CC1	29.89
Cc1nnc2ccc(OCCNS(C)(=O)=O)nn12	-26.08
CCN(CC)C(=O)CSc1sc2c(O)cc(=O)[nH]c2c1C(N)=O	-56.02
COc1ccc2c(c1)C1(CCN(Cc3cnn(C)c3)CC1)N(C)CC2	21.14
Cc1cc(N2CCC(O)(CN(C)C(=O)CCCN)C2)c2cnccc2n1 (configuration not stated)	-14.93
Cc1noc(C)c1CN1CCC2(CCN(Cc3cccc(F)c3)CC2)C1	24.04
CC(C)CNC(=O)[C@H]1CCS(=O)(=O)[C@@H]2CN(Cc3ccc(Cl)cc3)C[C@H]12	8.13
COCC(=O)N1CCCC2(CCN(c3ccsc3)C2=O)C1 (configuration not stated)	-68.7
Cc1cc(NC(=O)c2ccc(F)cc2F)n(C)n1	-20.8
